NRP1-CendR mod: modulators of CendR peptide binding to NRP-1, primary screen, biochemical, fluorescence polarization, uHTS | inhibition, % at 25 µM | actives 0.85% (n = 360,000) | FAM-RPARPAR peptide binding to NRP-1 | Neuropilin-1 (Homo sapiens), O14786;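 active = inhibition or corrected inhibition above about 18%, plus a signal ratio from 0.5 to 1.5, limit read from the data, passing the limit was not always enough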
ERp5 block: inhibitors of ERp5-driven insulin aggregation, primary screen, biochemical, turbidity, absorbance 650 nm, single point; Protein disulfide-isomerase A6 (Homo sapiens), Q15084; 90 min; inhibition, % at 9.99 µM; actives 0.05% (n = 350,000); AID 651711, 2012;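 active = mean replicate inhibition above about 25%, with every replicate also reaching it, limit read from the data, passing the limit was not always enough; inconclusive = only one of those two criteria met; inactive = neither criterion met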
ARNT TACC3 PPI: disruptors of ARNT/TACC3 protein interaction, primary screen, biochemical, AlphaScreen, single concentration; inhibition, % at 9.99 µM; AlphaScreen His-ARNT PAS-B/GST-TACC3 binding, luminescence; TACC3 fragment carries E629A point mutation; Transforming acidic coiled-coil-containing protein 3 (Homo sapiens), Q9Y6A5; actives 0.66% (n = 390,000);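 active = mean inhibition of replicates at least 50% and at least half of replicates each reaching 50%; inconclusive = half or more replicates reach 50% but mean below 50%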
PglD inh: C. jejuni PglD acetyltransferase inhibitors, primary screen, biochemical, DTNB colorimetric, single point; inhibition, % at 12.5 µM; UDP-N-acetylbacillosamine N-acetyltransferase PglD (Campylobacter jejuni); actives 0.098% (n = 360,000); purified PglD enzyme, DTNB colorimetric CoA detection; in the data active = inhibition above about 16%, passing the limit was not always enough; inconclusive = no clear call, values can overlap the other calls
ALR inh: inhibitors of human ALR sulfhydryl oxidase, primary screen, biochemical, H2O2 detection, HRP-luminol luminescence, single point; FAD-linked sulfhydryl oxidase ALR (Homo sapiens), P55789; purified ALR, DTT oxidation; inhibition, % (test concentration not listed); actives 3.8% (n = 290,000);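 active = mean replicate inhibition above about 79%, with every replicate also reaching it, limit read from the data; inconclusive = only one of the two criteria met; inactive = mean below limit and not every replicate reaching it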
PDI inh: inhibitors of human PDI, primary screen, biochemical, turbidity, single point, plate reader; PDI insulin aggregation turbidity, A650, 90 min; inhibition, % at 10 µM; actives 0.052% (n = 350,000); AID 588391, 2011;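 active = mean inhibition across replicates of 30% or more, whatever share of single replicates reach that level; inconclusive = mean inhibition below 30% while every single replicate reaches 30%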
A number is an active result. The entries come from a sample that favours hits as a whole.

Screening COc1ccccc1-n1c(O)c(C=NCc2ccc3c(c2)OCO3)c(=O)[nH]c1=O returned NRP1-CendR mod inactive, ARNT TACC3 PPI inactive, PglD inh inactive, ALR inh inactive and PDI inh inactive.
Cc1ccc(-n2c(O)c(/C=N/NC(=O)c3ccncc3)c(=O)[nH]c2=O)cc1C was read as NRP1-CendR mod inactive, ERp5 block inactive, ARNT TACC3 PPI 62.5, ALR inh inactive and PDI inh inactive.
COC(=O)[C@@H]1[C@@H](CO)[C@@H]2Cn3c(ccc(C4=CCCCC4)c3=O)[C@H]1N2CC1CCCC1 was read as ERp5 block inactive, ARNT TACC3 PPI inactive and PglD inh inactive.
For COC(=O)[C@H]1[C@H](CO)[C@H]2Cn3c(ccc(-c4ccccc4F)c3=O)[C@@H]1N2C(=O)C1CC1 the results were ERp5 block inactive, ARNT TACC3 PPI inactive and PglD inh inactive.
`O=C(N/N=C/c1c(O)n(CCc2ccc(F)cc2)c(=O)[nH]c1=O)c1ccccc1` gave NRP1-CendR mod inactive, ERp5 block inactive, PglD inh inactive, ALR inh inactive and PDI inh inactive.
`O=C(N/N=C/c1c(O)n(CCc2ccccc2)c(=O)[nH]c1=O)c1ccncc1` gave NRP1-CendR mod inactive, ARNT TACC3 PPI 74.5, PglD inh inactive and PDI inh inactive.
Screening C/C(=N\NC(=S)Nc1ccccc1)c1c(O)n(C)c(=O)n(C)c1=O returned NRP1-CendR mod inactive, ERp5 block inactive, ARNT TACC3 PPI inactive, ALR inh 91.9 and PDI inh inactive.
COc1ccc(Cn2c(O)c(/C=N/NC(=O)c3ccncc3)c(=O)[nH]c2=O)cc1 was read as NRP1-CendR mod inactive, ERp5 block inactive, ARNT TACC3 PPI 58.0, PglD inh inactive, ALR inh inactive and PDI inh inactive.
`O=C(N/N=C/c1c(O)n(CCc2ccc(F)cc2)c(=O)[nH]c1=O)c1ccncc1` gave NRP1-CendR mod inactive, ERp5 block inactive, ARNT TACC3 PPI 65.4, ALR inh inactive and PDI inh inactive.
For CC(CO)(CO)N=Cc1c(O)n(-c2cccc3ccccc23)c(=O)[nH]c1=O the results were NRP1-CendR mod inactive, ARNT TACC3 PPI inactive, PglD inh inactive and PDI inh inactive.
`CCn1c(O)c(/C=N/NC(=O)c2ccccc2)c(=O)[nH]c1=S` gave NRP1-CendR mod inactive, ERp5 block inactive, ARNT TACC3 PPI 63.1, ALR inh inactive and PDI inh inactive.
`CCN1CCN(c2ccc(N)c(C)c2)CC1` gave NRP1-CendR mod inactive, ERp5 block inconclusive, PglD inh inactive, ALR inh 95.5 and PDI inh inactive.
`O=c1[nH]c(=S)n(CCC2=CCCCC2)c(O)c1/C=N/Nc1ccccc1` gave NRP1-CendR mod inactive, ERp5 block inactive, ARNT TACC3 PPI inactive, ALR inh 97.0 and PDI inh inactive.
Screening CN1CCN(c2ccc([N+](=O)[O-])c(N)c2)CC1 returned NRP1-CendR mod inactive, ARNT TACC3 PPI inactive, ALR inh inactive and PDI inh inactive.
For CC=Cc1ccc2n(c1=O)C[C@@H]1[C@@H](CO)[C@H](C(=O)OC)[C@H]2N1C(=O)CC1CC1 (mixture of isomers) the results were ERp5 block inactive, ARNT TACC3 PPI inactive and PglD inh inactive.
O=C(N/N=C/c1c(O)n(-c2cccc3ccccc23)c(=O)[nH]c1=O)c1ccncc1 was read as NRP1-CendR mod inactive, ERp5 block inactive, ARNT TACC3 PPI 68.2, PglD inh inactive, ALR inh inactive and PDI inh inactive.
COc1ccccc1-n1c(O)c(/C=N/NC(=S)Nc2ccccc2)c(=O)[nH]c1=S was read as NRP1-CendR mod inactive, ERp5 block inactive, ARNT TACC3 PPI inactive, PglD inh inactive, ALR inh 91.9 and PDI inh inactive.
COc1ccc(Cn2c(O)c(/C=N/NC(=O)c3ccccc3)c(=O)[nH]c2=O)cc1 was read as NRP1-CendR mod inactive, ERp5 block inactive, ARNT TACC3 PPI inactive, PglD inh inactive, ALR inh inactive and PDI inh inactive.
